Results on 60 compounds are retold here after PubChem BioAssay AID2069 (Sanford-Burnham Center for Chemical Genomics, 2009).

Structures are written as SMILES. Out of some 1,200 compounds screened, about 210 (18%) were called active. Cut-off read from the data, not from the text of the source: active = inhibition above about 30%; inactive = the rest. These entries were drawn from the full list.

This experiment can be described thus: fluorescence readout artefact check – biochemical, HTRF, uHTS, artefact control for SUMOylation inhibitor project, confirmation (AID 2069). Particulars: HTRF interference counterscreen, at 35 µM, active compounds read high. (Time-resolved FRET reads energy transfer from a long-lived donor to a nearby acceptor.)
The inhibition is the drop in the measured response relative to a control, in per cent. `Fc1ccc(NC(=S)Nc2ccc3nccnc3c2)cc1`: the inhibition was 7.9% (inactive).
The figure for `CC1CCN(CCCn2c(=S)[nH]c3ccc(N4CCOCC4)cc3c2=O)CC1` is 52.3% (active); for `O=c1c2ccccc2nc(/C=C/c2cccnc2)n1Cc1ccccc1` it is 30.9% (active).
Consider `O=C(O)c1ccc(NS(=O)(=O)c2ccc3c(c2)C2C=CCC2C(c2ccccc2F)N3)cc1` (stereo not given), for which the inhibition is 3.15% (inactive).
Under `O=C(CSc1nnc(SCc2ccccc2)s1)N/N=C/C=C\c1ccco1` stands 3.25% (inactive).
The figure for `O=C1C2C3C=CC(C4CC34)C2C(=O)N1CCc1ccccc1` (stereo not given) is 8.65% (inactive); for `O=C1NC(=Nc2ccc(O)cc2)S/C1=C\C=C\c1ccco1` it is 8.5% (inactive).
The figure for `O=c1c(=Nc2ccccc2O)c(=O)c2ccccc12` is -6.7% (inactive); for `O=C(O)/C=C/c1cn(-c2ccccc2)nc1-c1cc2ccccc2o1` it is 41.2% (active); for `COCCNC(=O)c1c(N)n(CCCn2ccnc2)c2nc3ccccc3nc12` it is 40% (active).
Take `O=C1C=C(Nc2ccccc2C(=O)O)c2ccccc2C1=O`: the inhibition is -7.25% (inactive).
Under `O=C(N/N=C/c1ccc(N2CCOCC2)cc1)c1ccccc1NS(=O)(=O)c1cccs1` stands 24.1% (inactive); under `Oc1ccc(NCc2ccccc2OCc2ccccc2F)cc1`, -9.2% (inactive).
Consider `CCOC(=O)C1=C(C)NC(=O)CC1c1cc2c(cc1[N+](=O)[O-])OCO2` (stereo not given), for which the inhibition is -4.35% (inactive).
With `CCC(NC(=O)Nc1ccc(O)cc1)(C(F)(F)F)C(F)(F)F`, the inhibition was -9.2% (inactive).
In the case of `CC1=NN(c2ccc(Cl)cc2)C(=O)C1C(c1ccccc1O)c1c(C)[nH]n(-c2ccc(Cl)cc2)c1=O` (stereo not given), the inhibition is -12.7% (inactive).
Under `Cc1cc(C)n(Cc2ccc(C(=O)N/N=C/c3ccc(-c4ccc([N+](=O)[O-])cc4)o3)o2)n1` stands 6.7% (inactive).
Take `COc1cc2c(cc1OC)C(C)=NC1(CCCCC1)C2`: the inhibition is 31.6% (active).
Under `C[C@@H]1CN=C2N(CCNC(=O)CCC3CCCCC3)[C@H](Cc3ccc(O)cc3)CN21` stands 1.3% (inactive); under `CN(c1ccccc1)c1cc(=O)[nH]c(=O)[nH]1`, 0.55% (inactive).
Under `COc1ccccc1Oc1c(C)oc2c(CN3CCN(C)CC3)c(O)ccc2c1=O` stands 30.4% (active); under `Cc1cccc(NC(=O)CC2Nc3cccc4cccc(c34)NC2=O)c1` (stereo not given), -17.8% (inactive).
Consider `Cc1ccc(C(=O)Nc2sc3c(c2C(=O)NCc2ccco2)CCCC3)cc1`, for which the inhibition is 29.9% (inactive).
For `N#Cc1c(N2CCN(c3ccc(F)cc3)CC2)nc(N)c2c(N)nc3c(c12)CC(=O)N3C1CC1`, the inhibition was 16.5% (inactive).
On to `NNC(=O)c1oc2nc(-c3ccco3)cc(-c3ccco3)c2c1N`, for which the inhibition is 9.15% (inactive).
For the compound `Cc1cccn2cc(-c3ccc(S(=O)(=O)N4CCOCC4)cc3)nc12`, the inhibition was 40.8% (active).
Under `Cc1ccc(-n2c(SCC(=O)N/N=C/c3ccccc3C(=O)O)nnc2-c2ccc(Cl)cc2)cc1` stands 5.25% (inactive).
For the compound `CC(C)N1CCC2(CC1)C(C#N)=C(N)NC(S)=C2C#N`, the inhibition was 33.9% (active).
Take `COC(=O)Cn1c2ccc(C)cc2c2nc(C)sc21`: the inhibition is 2.05% (inactive).
The figure for `CCc1cc(=O)oc2c3c(cc(OCC(=O)NCCCCCC(=O)O)c12)OC(C)(C)CC3` is 29.8% (inactive).
Turning to `COc1ccc(-n2c(NC(=O)c3ccc(Br)o3)c(C#N)c3nc4ccccc4nc32)cc1`, the inhibition is 12.1% (inactive).
As for `Cc1ccc2oc(-c3ccc(C)c(NC(=O)Cc4cccs4)c3)nc2c1`, the inhibition was 22.6% (inactive).
The figure for `COc1ccc(Cc2n[nH]c(=S)n2NC(=O)Nc2ccc(Cl)c(Cl)c2)cc1` is 54.1% (active).
With `CC(=O)Nc1ccc(S(=O)(=O)Nc2cccn(Cc3ccc(C)cc3)c2=O)cc1`, the inhibition is 1.85% (inactive).
For `COC(=O)c1cccc(-c2ccc(C(c3c(C)[nH][nH]c3=O)c3c(C)[nH][nH]c3=O)o2)c1`, the inhibition was -4.3% (inactive).
As for `Cc1nn(-c2ccccn2)c2c1C(=O)C(Br)CC2` (stereo not given), the inhibition is -0.05% (inactive).
Take `Cc1ccc(NC(=O)CCC(=O)OCC(=O)c2ccc(-c3ccccc3)cc2)cc1`: the inhibition is -1.75% (inactive).
The figure for `O=C1C=C(N(CCO)Cc2ccccc2)c2ccccc2C1=O` is 50.4% (active); for `O=[N+]([O-])c1cc(CN2CCN(c3cccc(C(F)(F)F)c3)CC2)c2cccnc2c1O` it is -18.5% (inactive); for `COc1ccc(NC(=S)Nc2ccc3nccnc3c2)cc1` it is 8.85% (inactive).
The figure for `Cc1cccc(/C=N/NC(=O)C(C)Nc2cccc3ccccc23)n1` (stereo not given) is 1.6% (inactive).
Under `COc1ccc(NCc2cc3ccccc3[nH]c2=O)cc1` stands 11.8% (inactive).
For `CCc1ccc(S(=O)(=O)/N=C2\C=CC(=O)c3ccccc32)cc1`, the inhibition is 7.75% (inactive).
As for `COc1ccc(S(=O)(=O)C(C#N)c2nc3ccccc3nc2N2CCCCC2)cc1` (stereo not given), the inhibition is -7.95% (inactive).
The figure for `Cc1ccccc1NC(=O)Cn1c(O)c(N=NC(=O)c2ccccc2O)c2ccccc21` is 11.2% (inactive); for `COc1ccc(NC(=O)C(=O)N/N=C\c2ccc(CNC(=O)C(=O)Nc3ccc(C)c(C)c3)o2)c(OC)c1` it is 15.9% (inactive).
Under `O=C(N/N=C/c1ccc(Cl)cc1)c1nc2ccc([N+](=O)[O-])cc2c(=O)[nH]1` stands 8.95% (inactive); under `N=c1c2cn[nH]c2nc(SCC(=O)c2ccc(Br)cc2)n1-c1ccc(Br)cc1`, 0.5% (inactive).
With `O=C(O)/C=C\c1cn(-c2ccccc2)nc1-c1cc2ccccc2o1`, the inhibition is 48.1% (active).
For `Nc1ccc2nc(-c3ccc(-c4nc5ccc(N)cc5[nH]4)cc3)[nH]c2c1`, the inhibition is 25.4% (inactive).
Under `CCOC(=O)C1=C(C)N=c2s/c(=C\c3ccc(OCC(=O)O)cc3)c(=O)n2C1c1ccc(OC(C)C)cc1` (stereo not given) stands 12.8% (inactive).
The figure for `Cc1ccc(N/N=C2\CC(=O)c3ccccc32)cc1Cl` is -12% (inactive).
Under `COc1cccc(-c2nc(SCC(=O)Nc3nc(-c4ccccc4)c(C)s3)[nH]c(=O)c2C#N)c1` stands -0.65% (inactive).
`COCCNC(=O)c1c(N)n(CCC2=CCCCC2)c2nc3ccccc3nc12`: the inhibition is 25.1% (inactive).
Turning to `Cc1cc(=O)oc2cc(OCc3ccc(C(=O)OCC(=O)Nc4ccc(N(C)C)cc4)cc3)ccc12`, the inhibition was 11.7% (inactive).
Under `Cc1c(C(=O)c2ccc(Cl)cc2[N+](=O)[O-])c2ccccn2c1CCC#N` stands 2.8% (inactive); under `Nc1ccc2oc(-c3cccs3)nc2c1`, 37.1% (active).
The figure for `N#CCCN(Cc1cccnc1)C(=S)NC1CC2C=CC1C2` (stereo not given) is -9.75% (inactive); for `Cc1cc(=O)[nH]c(-n2[nH]c(C)cc2=O)n1` it is -1.85% (inactive); for `Cc1[nH][nH]c(=O)c1C(c1c(C)[nH][nH]c1=O)c1cn(C)c2ccccc12` it is -22.4% (inactive).
